# Source: PubChem
# A selection: hits, their analogues and other compounds. The true share with any hit is near 19%.
# HT1080 IDH1KD tx – kills HT-1080 cells with IDH1 knockdown. HT-1080 IDH1 knockdown viability, ATP luminescence, 48 h. Potency, µM (highest dose often 46.1 µM), for inactives: at the highest dose activity, negative = toxicity, actives largely listed as cytotoxic. 2% of 360,000 active;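 note: 0% = DMSO wells and -100% = cell-free medium wells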
#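 Assay cells: HT-1080 with IDH1 knockdown, 750 per well, RPMI/5% FBS. Exposure: 48 h at 37 °C following 2 h pre-incubation. Read: CellTiter-Glo luminescence; fitted concentration-response, curve class assigned.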
# TDP1 cell noCPT – qHTS for Inhibitors of human tyrosyl-DNA phosphodiesterase 1 (TDP1): qHTS in cells in absence of CPT. DT40 Tdp1-/- hTDP1 cells, no CPT, ATP luminescence, 48 h. 15% of 420,000 active. Potency, µM (top dose mostly 46.2 µM), inactives show at the top dose activity change, negative = growth inhibition, most hits filed as inhibitors; note: nearly all actives have a fitted effect of over 55% in size
#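 Growth kinetics read by CellTiter-Glo luminescence after ≥48 hr at 37 °C. Cells: DT40 Tdp1-/- stably carrying human TDP1, 400 per well, compound exposure in the absence of CPT (DMSO vehicle).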
# KB-3-1 cytotox – kills parental KB-3-1 adenocarcinoma cells; KB-3-1 viability, CellTiter-Glo ATP luminescence, 72 h; Potency, µM (highest dose often 46.1 µM), usual class: cytotoxic; 1.4% of 400,000 active; AID 1347075; note: nearly all actives have a fitted effect of over 60% in size
#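 Screening of KB-3-1 cells (DMEM, 10% FBS, phenol-red free) ran from lowest to highest compound concentration; after 72 h at 37 °C viability was read luminescently and curves fitted.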
# HT1080NT lethal – kills 2HG-producing HT-1080-NT fibrosarcoma cells | Potency, µM (series often up to 46.1 µM), for the others: top-dose activity, negative = less viability, most hits filed as cytotoxic | AID 686970 | HT-1080-NT fibrosarcoma viability, CellTiter-Glo ATP luminescence, 48 h | 1.6% of 360,000 active;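 note: NT is the 2HG producing partner of a matched IDH1 knockdown line; 0% = DMSO-treated cells and -100% = media-only wells without cells; nearly all actives have a fitted effect of over 55% in size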
#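 Compounds were tested in concentration-response format on HT-1080-NT cells for 48 hours at 37 degrees C. Cell viability came from CellTiter-Glo luminescence; curves were classified by r2, response magnitude and activity.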
# DT40 TDP1 CPT – DT40-hTDP1 cell growth loss with CPT | chicken DT40 Tdp1-/-;hTDP1 cells + 20 nM CPT, ATP luminescence, 48 h | Potency, µM (top dose mostly 46.2 µM), inactives show at the top dose activity change, negative = growth inhibition, hits mostly inhibitors | 12% of 420,000 active; note: nearly all actives have a fitted effect of over 55% in size
#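 Chicken DT40 Tdp1-/- cells stably complemented with human TDP1 were seeded at 400 cells/well in medium containing 20 nM camptothecin, exposed to pin-transferred compounds, and grown at 37 °C for at least 48 hr. Viability was read as ATP luminescence.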
# KB-V1 cytotox – kills drug-selected multidrug resistant KB-V1 cells. KB-V1 MDR cells viability, CellTiter-Glo, 72 h. Potency, µM (top dose mostly 46.1 µM), most hits filed as cytotoxic. 3.4% of 400,000 active; note: nearly all actives have a fitted effect of over 60% in size
#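 Luminescent ATP read-out (CellTiter-Glo, 10 min) measures survival of drug-selected KB-V1 MDR cells after 72 h, 37 degrees C compound exposure. Medium: phenol-red-free DMEM, 10% FBS. Values from fitted concentration-response curves.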
# * hit, by the source's call; i = inactive; ? = inconclusive; . = not tested or not shown; ! = not active in a repeat; [ ] = another dose, or the depositor's remark. Calls come from the whole dose curve; as a rule, active = well fitted curve in the direction sought with a large enough effect; inconclusive = small, poorly fitted or top-dose-only effect, or another doubt; inactive = no such curve, though single readings can be large; an effect the other way counts as inactive or inconclusive. Unless noted, % is set by controls: 0 for no effect and ±100 for the full control effect; potency is the fitted concentration of half-maximal effect.
SMILES,HT1080 IDH1KD tx,TDP1 cell noCPT,KB-3-1 cytotox,HT1080NT lethal,DT40 TDP1 CPT,KB-V1 cytotox
Cc1nn(C)c2c1c(C(F)(F)F)cc(=O)n2C(C)C(=O)Nc1ccccc1F (configuration not stated),.,-26%,i,.,?,i
COc1ccc(CCNC(=O)Cc2ccc(NC(=O)N3CCSc4ncccc43)cc2)cc1OC,.,?,i,.,-27%,?
CCOC(=O)c1noc2ncn(CC(=O)Nc3ccc(OC)c(Cl)c3)c(=O)c12,.,.,i,.,.,i
CN(Cc1ccccc1)C(=O)c1csc([C@@H]2O[C@H](CO)[C@@H](O)[C@H]2O)n1,6%,-3%,i,15%,-25%,i
O=C(Cn1ccn(-c2ccc(F)c(F)c2)c(=O)c1=O)NCc1ccccc1,.,1%,.,.,1%,.
COC1OC2COC(c3ccccc3)OC2C(OC(C)=O)C1OC(C)=O (configuration not stated),?,4%,i,18%,0%,i
Cc1cc(C)c2cccc(NC(=S)NC(=O)c3ccccc3)c2n1,2.8µM*,13µM*,i,2.5µM*,16µM*,?
O=C(O)c1ccc(-n2nc(-c3ccccc3O)nc2-c2ccccc2O)cc1,.,21µM*,.,.,?,.
Cc1ccccc1OCCNC(=O)/C=C/c1ccc([N+](=O)[O-])cc1,0%,?,i,-7%,1%,i
O=C(Nc1ccc2c(c1)OCCO2)c1cc(-c2ccccn2)nc2ccc(Br)cc12,3%,?,i,0%,?,i
C[C@@H]1C[C@H]2[C@@H]3C[C@H](F)C4=CC(=O)C=C[C@]4(C)[C@@]3(F)[C@@H](O)C[C@]2(C)[C@@]1(O)C(=O)COC(=O)C(C)(C)C,?,23µM*,?,?,23µM*,i
COc1cc(CNCc2ccccn2)ccc1OCc1ccc(Cl)cc1Cl,21µM*,?,?,23µM*,?,?
Fc1ccc(CCNC(=S)Nc2ccc(F)cc2)cc1,3%,18µM*,i,3%,?,?
COc1cc(-c2cc(C)c3cccc(OC)c3n2)cc2c1OCCN(C(=O)CC1NC(=O)c3ccccc31)C2 (configuration not stated),.,-14%,.,.,-14%[9.04 µM],.
Cc1cccc(NC(=O)CSc2nc(=O)n(CCN3CCOCC3)c3c2CCC3)c1,.,-3%,.,.,0%,.
[O-]/[N+](=C\c1ccccc1)c1ccc(Br)cc1,1%,16µM*,i,0%,?,?
CCN(CC)S(=O)(=O)c1ccc2c(c1)N(CC(=O)NCCc1ccccc1)C(=O)CO2,.,-17%,.,.,-21%,.
COc1ccc(C2=Nn3c(nnc3-c3ccccn3)SC2)cc1,-1%,?,?,-17%,?,15µM*
COc1ccc(OCCN2CCOCC2)cc1,12%,5%,i,-1%,6%,?
COC(=O)c1sccc1S(=O)(=O)N1CCN(c2cc(Cl)ccc2C)CC1,.,?,i,.,?,i
Cc1cc(/C=C2/C(=O)NN(c3ccccc3)C2=O)c(C)n1-c1ccc(O)cc1,?,18µM*,i,-17%,?,i
CCCCc1ccc(NC(=S)NCCc2ccc(F)cc2)cc1,?,?,i,?,?,?
O=C(c1ccc2c(c1)OCO2)N(Cc1cc2ccc(F)cc2nc1N1CCC(O)CC1)CC1CCCO1 (configuration not stated),.,?,.,.,5%[9.04 µM],.
Cc1noc(C)c1COC(=O)c1cc(C)n(-c2ccccc2)c1C,-18%,21µM*,?,5%,?,7.3µM*
COc1cc2c(C(F)(F)F)c(-c3ccc(C#N)cc3)oc(=O)c2cc1OC,-3%,-2%,i,0%,0%,i
SMILES,HT1080 IDH1KD tx,TDP1 cell noCPT,KB-3-1 cytotox,HT1080NT lethal,DT40 TDP1 CPT,KB-V1 cytotox
CC(C)S(=O)(=O)N1CCCC(c2cc(C(=O)Nc3ccc(F)c(Cl)c3)no2)C1 (configuration not stated),-17%,?,i,-2%,?,i
CCCCC(=O)NC(c1ccc(Cl)cc1Cl)c1ccc2cccnc2c1O (configuration not stated),?,2.9µM*,3.3µM*,?,6.5µM*,?
CCNc1ncc2nc(-c3ccc(F)cc3)c(=O)n(CCc3ccccc3)c2n1,.,13%,.,.,-3%,.
O=C1CC(c2ccccc2)Sc2ccccc2N1 (configuration not stated),-8%,10µM*,i,-4%,13µM*,i
Cc1cc(=S)nc(-c2ccccn2)[nH]1,-4%,4.6µM*,?,-1%,3.3µM*,i
COc1ccc(-c2cc(C(F)(F)F)nc(-n3nc(C(F)(F)F)cc3C)n2)cc1,.,13µM*,i,.,15µM*,i
COC(=O)C1=C(C)N(Cc2ccccc2)C(=NCc2cc(OC)c(OC)c(OC)c2)N[C@H]1c1ccccc1,-7%,15µM*,i,-1%,21µM*,i
COc1ccc2c(c1)C1=NN(/C(C)=C/C(C)=O)C(c3ccc(F)cc3)C1CC2 (configuration not stated),13%,?,i,5%,?,21µM*
Cc1nn(Cc2ccccc2)c(Cl)c1/C=N/NC(=O)c1cccnc1,-28%,?,i,-4%,-2%,i
O=C(NCCS(=O)(=O)N1CCN(c2ccc(F)cc2)CC1)c1cccc(C(F)(F)F)c1,.,18µM*,.,.,?,.
CC1(C(=O)NS(=O)(=O)Cc2cccc(Cl)c2)CCN1C(=O)C1(c2ccc(Cl)cc2)CCC1 (configuration not stated),-2%,-14%,i,-9%,-12%,i
Cc1ccc(N2CC(NC(=O)/C=C\c3ccc4c(c3)OCO4)CC2=O)cc1 (configuration not stated),.,?,.,.,-30%,.
